Test results published in PubChem BioAssay (NCI).
The panel holds about 83,000 compounds, 20% with a hit somewhere; the sample as a whole holds those more often.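 Note: values are percent growth. 100 is the growth of untreated cells, values between 100 and 0 indicate rising inhibition; between -100 and 0 indicates cell death.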 A number with no mark means an inactive call. Calls of active or inactive are those of the source.

What follows are compounds tested on RPMI-8226 leukemia (assay: NCI-60 one-dose screen, 48 h (100 = growth as untreated, 0 = no growth, -100 = all killed)). Conditions: 10 µM unless noted.
Description: Growth inhibition of the RPMI-8226 human tumor cell line is measured as a screen for anti-cancer activity. Cells are grown in 96 well plates and exposed to the test compound for 48 hours. Compounds are tested at a single concentration, which is 10^-5 M for most compounds. The reported endpoint is percent growth (GI% or GIPRCNT), where numbers from 0 - 100% represent growth inhibition, and numbers from -100% - 0 represent cell death. For example, a value of 40 represents 60% growth inhibition. A value of 0 means no net growth occurred over the course of the experiment. A value of -40 indicates 40% of cells at the beginning of the experiment died by the end of the experiment. A value of -100 means all cells are dead at the end of the experiment.
NCI-60 Human Tumor Cell Lines Screen was performed using the standard one-dose NCI protocol, which is described in more detail at https://dtp.cancer.gov/discovery_development/nci-60/default.htm.
Compounds with GIPRCNT values below 10 were considered active. Activity score was based on GIPRCNT using the following formula: […]
Score is 0 for GIPRCNT values of 100 or above, 50 for GIPRCNT values of 0, and 100 for GIPRCNT values of -100.

Row | Compound | growth
1 | CN1CCN(c2ccc(NC3=C(Cl)C(=O)c4ncccc4C3=O)cc2C(F)(F)F)CC1 | -4.52% (active)
2 | COc1ccc(C(=O)Cn2c(C(=O)c3ccccc3)nc3ccccc32)cc1 | -6.46% (active)
3 | O=C1Nc2ccccc2/C1=C\c1c(-c2ccc(F)cc2)nc2ccccn12 | 94.8%
4 | Cc1c2cc[nH]c(=O)c2c(C)c2c1[nH]c1cc(OCCN3CCN(C)CC3)ccc12 | -8.18% (active)
5 | CCC(CC)NCC(C)(C)O | 107%
6 | CCCCCN1C=C/C(=C\C(=O)N2CCCc3ccccc32)c2ccccc21 | 43.9%
7 | Cc1cc2nc3c4cc(C=O)ccc4n(CCN(C)C)c3nc2cc1C | -22.6% (active)
8 | CC1(C)NCCC[C@]2(C)[C@H]3CC[C@@H]4[C@H]5[C@H](C(=O)/C=C/c6ccco6)CC[C@]5(CO)CC[C@@]4(C)[C@]3(C)CC[C@@H]12 | 44.2%
9 | Cc1cc(C)c(S(=O)(=O)Oc2ccccc2[N+](=O)[O-])c(C)c1 | 24.2%
10 | CC(c1ccccc1)C(C(=O)c1ccccc1)c1ccccc1 (stereo not given) | 107%
11 | CC(=O)Nc1cccc(-c2ccc3c(c2)NC(=O)/C3=C\c2ccc[nH]2)c1 | 15.8%
12 | COc1c(Cl)c2c(c(OC)c1OC)-c1ccc(SC)c(=O)cc1[C@@H](NC(=O)OCC(F)(F)F)CC2 | 2.59% (active)
13 | CCOC(=O)CCN(CC(C)C)C(=S)Nc1ccccc1 | 115%
14 | O=[N+]([O-])c1cc(Br)c2cccc3c2c1CC3 | 109%
15 | N#CC1=C(N)Oc2c(cnn2-c2ccc([N+](=O)[O-])cc2[N+](=O)[O-])C1c1ccccc1 (stereo not given) | 92.5%
16 | CCN(CC)c1ccc(/C=N/NC(=O)CSc2nc3ccccc3c(=O)n2CCc2ccc(S(N)(=O)=O)cc2)c(O)c1 | -31.5% (active)
17 | COc1cc(CC(=O)n2ncc3ccc(N)cc32)cc(OC)c1OC | 100%
18 | C#CCNC(=O)[C@]1(C)CC[C@]2(C)CC[C@@H]3C(=CC[C@H]4[C@@]3(C)CC[C@H]3C(C)(C)C(=O)CC[C@]43C)[C@@H]2C1 | 69.1%
19 | O=C(Nc1cccc(C2=NCCN2)c1)c1ccc(-c2ccc(C(=O)Nc3cccc(C4=NCCN4)c3)cc2)cc1 | 24.8%
20 | COc1ccccc1NS(=O)(=O)c1cccc(C(=O)Nc2ccc(Br)cc2)c1 | 38.4%

Row | Compound | growth
21 | O=C(/C=C/c1ccc(F)cc1)c1ccc(NC(=O)N2CCN(c3cc4c(cc3F)c(=O)c(C(=O)O)cn4C3CC3)CC2)cc1 | 98.6%
22 | CCOC(=O)c1cc(C#N)n2ccc3ccccc3c12 | 111%
23 | CN(C)c1ccc(Nc2c3ccccc3nc3cc(NC(=O)CCN4CCCC4)ccc23)cc1 | -35.5% (active)
24 | O=C(/C(=C\c1ccc([N+](=O)[O-])cc1)S(=O)Cc1ccc(F)cc1)c1ccc(F)cc1 (stereo not given) | -37.6% (active)
25 | COc1ccc2c(c1)oc1c(C)c3c(c(C)c12)C(=O)N(N)C3=O | 59.5%
26 | NC(=NCCCOc1ccc(F)cc1)Nc1ccc(Cl)cc1 | 85.3%
27 | Cc1ccc(C(=O)/C(=C/c2ccc([N+](=O)[O-])cc2)SCc2ccc(Cl)cc2)cc1 | -32.7% (active)
28 | Cc1ccc(-c2csc(NC(=O)CSc3nc(-c4ccccc4)cc(=O)[nH]3)n2)cc1 | 78.3%
29 | CCN(CC)CCn1c(=O)c2cc(OC)c(OC)cc2c2ccc3cc4c(cc3c21)OCO4 | 3.16% (active)
30 | NS(=O)(=O)c1ccc(CCn2c(SCC(=O)c3ccc(Cl)cc3)nc3ccccc3c2=O)cc1 | 107%
31 | Cc1ccc(-n2cc(-c3ccccc3)c3c2N=NN2CCN=C32)cc1 | 93.4%
32 | C#Cc1cccc(NC(=O)Nc2cccc(NC(=O)CCl)c2)c1 | 9.12% [8.25 µM] (active)
33 | CCNc1nc2ccc(Nc3ccnc4cc(Cl)ccc34)cc2[nH]1 | 86.7%
34 | CN1[C@@H]2CC[C@H]1/C(=C\c1ccccc1)C(=O)/C2=C/c1ccccc1 | 27%
35 | COc1ccc(C(=O)C2C(C#N)C(C#N)C3C=Cc4ccccc4N32)cc1 (stereo not given) | 29.9%
36 | CN1CCN(CCNc2nccc(-c3c(-c4cccc(O)c4)nc4sccn34)n2)S1(=O)=O | 48.7%
37 | COc1ccc(/C=C(\C#N)n2nc3cccc(F)c3n2)cc1 | 102%
38 | COc1cc2c(c(O)c1Cl)C(=O)c1c(O)cc(C[C@H](C)O)cc1[C@H]2[C@H]1c2cc(C[C@H](C)O)cc(O)c2C(=O)c2c1cc(OC)c(Cl)c2O | 14.1%
39 | COc1ccc(C(=O)c2cc(C)c(OC)c(C)c2)c(OC)c1OC(=O)C(Cl)Cl | 23.4%
40 | COc1ccc(C(C)=O)c(OC)c1 | 100%
